# Hits are enriched below; roughly 10% of the tested compounds scored in any of these assays.
# JMJD2A Tudor inh – inhibitors of human JMJD2A Tudor domain | O75164 | AlphaScreen JMJD2A-Tudor / H3K4me3 peptide binding | Potency, µM (series often up to 114 µM), for inactives: at the highest dose activity change, negative = inhibition, actives largely listed as inhibitors | hit rate 4.4% among 390,000; note: % is set by controls: 0 for no effect and ±100 for the full control effect; nearly all actives have a fitted effect of over 50% in size
# HP1b binding inh – HP1-beta chromodomain-methylated histone interaction inhibition; AlphaScreen HP1-beta / biotin-H3K9me3 peptide binding; Potency, µM (top dose mostly 114 µM), for the others: at the top dose activity change, negative = inhibition, most hits filed as inhibitors; hit rate 0.56% among 390,000; AID 540317; note: nearly all actives have a fitted effect of over 70% in size
#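 Compound inhibition of the preformed complex between 50 nM HP1-beta and 50 nM biotinylated H3K9me3 peptide was read by AlphaScreen. Buffer was PBS pH 7.4 with 0.01% Tween-20. Incubations ran 30 min at room temperature, with 10 ug/mL donor/acceptor beads.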
# BAZ2B inh – blocks human BAZ2B | hit rate 4.4% among 360,000 | Q9UIF8 | Potency, µM (top dose mostly 114 µM), for the others: at the top dose activity change, negative = inhibition, actives largely listed as inhibitors | AlphaScreen BAZ2B-H3K14Ac peptide displacement; note: % is set by controls: 0 for no effect and ±100 for the full control effect; nearly all actives have a fitted effect of over 60% in size
#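 AlphaScreen displacement of biotin-H3(5-23)K14Ac peptide (50 nM final) from BAZ2B (50 nM final) in PBS pH 7.4, 0.01% Tween-20; complex preformed 30 min RT, then compounds (top 110 uM) 30 min RT, beads 20 min dark.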
# GLS inhibitor – glutaminase GLS (human) inhibition | GLS enzymatic activity, qHTS titration | O94925 | hit rate 0.21% among 410,000 | Potency, µM (titrated, usually from 45.5 µM), without a hit: top-dose activity change, negative = inhibition, actives largely listed as inhibitors; note: % is set by controls: 0 for no effect and ±100 for the full control effect
#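 hKGA; 45 mM KH2PO4 pH 8.2 + 0.02% Tween-20; cpd via pin tool; 1 mM Gln soln; GluOx/HRP/Amplex Red; RT 30 min; fluor. t0 & final.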
# G9a inh – inhibitors of human histone lysine methyltransferase G9a; G9a H3K9 monomethylation, AlphaScreen, 2 h; Q96KQ7; hit rate 8.8% among 350,000; Potency, µM (highest dose often 102 µM), for inactives: at the top dose activity, negative = inhibition, hits mostly inhibitors; note: % is set by controls: 0 for no effect and ±100 for the full control effect; nearly all actives have a fitted effect of over 75% in size
#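 Chemiluminescent proximity detection of H3K9 monomethylation, read after 10 min bead incubation in the dark. Reaction: 20 nM G9a, 500 nM biotin-H3K9 peptide, 20 uM SAM cofactor, 2 h, room temperature, following 15 min enzyme-compound preincubation.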
# * marks the source's active call; other numbers are inactive results; ? = inconclusive; nt = no result shown; [ ] = another dose, or the depositor's remark. Calls come from the whole dose curve; as a rule, active = well fitted curve in the direction sought with a large enough effect; inconclusive = small, poorly fitted or top-dose-only effect, or another doubt; inactive = no such curve, though single readings can be large; an effect the other way counts as inactive or inconclusive. Potency is the fitted concentration of half-maximal effect.
SMILES,JMJD2A Tudor inh,HP1b binding inh,BAZ2B inh,GLS inhibitor,G9a inh
COc1ccc(-c2nc(=S)c3c(n2Cc2cccnc2)CC(C)(C)OC3)cc1,-18%,7%,-17%,6%,-5%
COC(=O)c1sccc1S(=O)(=O)Nc1ccc(N2CCCCC2)cc1,?,?,35µM*,1%,nt
O=C(CSc1nc(-c2ccccc2)nc2cc(=O)[nH]n12)Nc1ccccc1,56µM*,20%,-1%,2%,34%[59 µM]
CC(=O)c1cccc(NC(=S)Nc2ccc(F)cc2)c1,-15%,9%,6%,12%,50µM*
CC1CCCCN1C(=O)COC(=O)c1ccc2ccccc2n1 (stereo not given),-8%,45%,-2%,2%,21%[12.7 µM]
O=C(O)c1cccc2[nH]c(C(F)(F)F)nc12,32µM*,-8%,56µM*,8%,40µM*
Cc1ccc(C(=O)O)cc1S(=O)(=O)N1CCCC1,-5%[57.1 µM],49%,0%,0%,-9%
O=C(Cc1csc2ccccc12)NCc1ccccc1F,-10%,23%,0%,3%,4%[59 µM]
COc1cc(C(=O)NCc2nnc(SCC(=O)Nc3nccs3)o2)cc(OC)c1OC,?,36%,45µM*,3%,-3%
COc1cccc(-n2sc3c(c2=S)-c2cc(OC)ccc2NC3(C)C)c1,11µM*,5.6µM*,10µM*,7%,?
C=CCn1c(SCC(=O)Nc2nc(C)cs2)nnc1C(C)NC(=O)c1ccccc1Cl (stereo not given),89µM*,19%,-6%,6%,?
CCN(CC)c1ccc(NC(=O)CCc2nc3cccnc3n2Cc2cccs2)c(C)c1,20µM*,-15%,?,10%,8.9µM*
CCN(Cc1cc(=O)[nH]c2ccccc12)C(=O)C(C)C,-7%,-2%,-1%,0%,6%
CC(=O)N1CCN(CC(O)COc2ccc(OCc3ccccc3)cc2)CC1 (stereo not given),-14%,4%,-9%,2%,5%[59 µM]
Cc1ccc(-n2c3nc(=O)n(C)c(=O)c-3cc3ccccc32)c(C)c1,-21%,25%,nt,1%,1%[59 µM]
Nc1ccc(NC(=O)c2cccs2)c(Cl)c1,-7%,13%,-8%,34%,-21%
Cc1cc(=O)oc2cc(NC(=O)Cc3ccccc3)ccc12,-25%,14%,-25%,4%,0%
O=C(O)c1cn(-c2ccc(N3CCCC3)c(F)c2)c2c(F)c(F)c(F)cc2c1=O,?,5%,-38%,-21%,45µM*
Cc1ccc(S(=O)(=O)NC(=O)Nc2cccc(C)n2)cc1,-17%,-5%,1%,-14%,nt
COc1ccc(N2C(=O)CC(Sc3n[nH]c(-c4ccccc4)n3)C2=O)cc1 (stereo not given),5µM*,?,-12%,?,nt
Oc1ccc2ccccc2c1C=Nc1ccccc1-c1nc2ccccc2[nH]1,?,?,2%,30%,7.1µM*
CC(=O)Cc1nsc(NC(=O)C2Cc3ccccc3C(=O)O2)n1 (stereo not given),-27%,12%,-10%,1%,56µM*
Cc1cnc(CNC(=O)CC2C(=O)NCCN2Cc2ccccc2C(F)(F)F)cn1 (stereo not given),-5%,62%,-23%,1%,32µM*
CN(CC(=O)Nc1ccc(Cl)c(C(F)(F)F)c1)C(=O)Cc1cccs1,-6%,25%,-3%,0%,12%[12.7 µM]
COC(=O)c1ccc(Cn2nc(C(F)(F)F)cc2C)cc1,26%,71%,0%[57.1 µM],0%,85%
SMILES,JMJD2A Tudor inh,HP1b binding inh,BAZ2B inh,GLS inhibitor,G9a inh
O=C1CC(c2ccccc2)=Nc2ccccc2N1,-13%,17%,6%,0%,3%[12.7 µM]
COc1cc(C(=O)N(CCc2ccccc2)C2=CC3CCC(C2)N3C)cc(OC)c1OC (stereo not given),25%[11.4 µM],-2%,12%,-2%,?
COc1ccc(CCC(C)NCc2cccc(Br)c2)cc1 (stereo not given),2%,55%,-6%,0%,nt
Cc1ccc(C23CC4CC(CC(C(=O)NC(C)C(N)=O)(C4)C2)C3)cc1 (stereo not given),16%,56%,-2%,-4%,21%[59 µM]
CCOc1ccc(S(=O)(=O)NCCSCc2ccco2)cc1,-29%,1%,?,-11%,-1%[59 µM]
Cn1c(SCC(=O)NC2CCCCC2)nnc1-c1ccccn1,2%,24%,79µM*,10%,28%
COc1ccccc1N1CCN(C(=O)Cc2cccs2)CC1,-13%,16%,1%,-1%,-2%[2.33 µM]
Cc1onc(-c2ccccc2)c1C(=O)Nc1ccc(Cl)c(S(=O)(=O)N2CCOCC2)c1,-15%,38%,7%,-1%,11%[2.33 µM]
